The source of these data is PubChem BioAssay (EPA / NIEHS).

Calls of active or inactive are those of the source. Rule for the calls: active = hit-call score of the fitted dose curve at least 0.9, where 1 is the maximum; inactive = score below 0.9.

Usually AC50 stands for the midpoint of the concentration-response curve, whichever way the signal moves.

The nature of assay [1]: ATG_CRE_CIS: Attagene CIS-FACTORIAL HepG2 Assay for human cAMP Responsive Element (CRE) binding protein 3 (AID 2282926). The conditions noted are these: HepG2 CRE cis-reporter, Attagene multiplexed mRNA; actives raise or lower the signal. A digest of the protocol:
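Human liver HepG2, transient MRTU transfection, 24 h compound exposure. Total RNA → oligo(dT) RT → PCR → 6-FAM primer extension → HpaI cut → CE. Activity called both directions vs DMSO.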

The target in assay [2] is CCAAT/enhancer-binding protein beta (Homo sapiens) (UniProt P17676). The assay can be described thus: ATG_C_EBP_CIS: Attagene CIS-FACTORIAL HepG2 Assay for human CCAAT/Enhancer Binding Protein (C/EBP) beta (AID 2282927). Particulars: HepG2 Attagene cis-factorial transcription factor reporter; actives raise or lower the signal. In a few lines:
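Endogenous C/EBPb-driven reporter transcripts measured in transfected human HepG2 cells at 24 h via RT-PCR and capillary electrophoresis of labelled fragments. Activity fitted in both directions relative to DMSO baseline.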

Assay [3] is described as follows: ATG_DR4_LXR_CIS: Attagene CIS-FACTORIAL HepG2 Assay for human Liver X Receptor (LXR), DR4 submotif (AID 2282929). The conditions noted are these: HepG2 Attagene DR4 cis-reporter, mRNA transcription; actives raise or lower the signal. A digest of the protocol: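 Measures endogenous transcription factor activity via a DR4-driven reporter transcript in human HepG2 cells. Compounds incubated 24 h; mRNA quantified by RT-PCR and capillary electrophoresis, analysed as gain or loss of signal versus DMSO.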

Assay [4] is described as follows: ATG_AP_2_CIS: Attagene CIS-FACTORIAL HepG2 Assay for human Activator Protein 2 (AP-2) (AID 2282932). The conditions noted are these: HepG2 AP-2 cis-reporter, Attagene transcription factor profiling; actives raise or lower the signal. In a few lines:
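HepG2, transient MRTU transfection, cis-regulated reporters; 24 h compound exposure; RNA isolated, RT-PCR, 6-FAM labelling, HpaI digest, CE fluorescence. DMSO = negative control/baseline, bidirectional fit.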

A short description of assay [5]: ATG_BRE_CIS: Attagene CIS-FACTORIAL HepG2 Assay for human Bone Morphogenetic Protein (BMP) Response Element (BRE) (AID 2282933). The conditions noted are these: HepG2 BMP response element reporter, Attagene transcription factor profiling; actives raise or lower the signal. In a few lines: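 Read-out: reporter mRNA induction quantified by RT-PCR and capillary electrophoresis after 24 h chemical exposure of transfected HepG2 cells. Endogenous factor activity on the BMP response element; gain or loss fitted against DMSO baseline.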

Assay [6] concerns the target Transcription factor E2F1 (Homo sapiens) (UniProt Q01094). Nature of the assay: ATG_E2F_CIS: Attagene CIS-FACTORIAL HepG2 Assay for human E2F Transcription Factor 1 (AID 2282935). Particulars: HepG2 Attagene cis-reporter, E2F reporter RNA transcripts; actives raise or lower the signal. A digest of the protocol:
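Cis-element reporter mRNA induction in transiently transfected HepG2, 24 h exposure. Activity fitted in both directions relative to DMSO negative control.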

Assay [7] can be described thus: ATG_EGR_CIS: Attagene CIS-FACTORIAL HepG2 Assay for human Early Growth Response 1 (EGR1) (AID 2282938). Particulars: HepG2 Attagene CIS-FACTORIAL EGR reporter mRNA; actives raise or lower the signal. In a few lines:
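Cell-based multiplex transcription assay: HepG2 carrying transfected cis-element reporter units, 24 h chemical treatment. Fluorescence from capillary electrophoresis of RT-PCR products gives mRNA levels; fitting is bidirectional relative to DMSO.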

The nature of assay [8]: ATG_M_19_CIS: Attagene CIS-FACTORIAL HepG2 Assay for M19 Transcription Factor (Internal Marker) (AID 2282939). The conditions noted are these: HepG2 Attagene CIS-FACTORIAL M19 internal marker reporter; actives raise or lower the signal. In a few lines:
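Readout: fluorescent reporter-transcript fragments by capillary electrophoresis after RT-PCR. Human HepG2 liver cells carried transfected MRTU constructs reporting endogenous transcription-factor activity; exposure 24 h. Gain or loss of signal fitted relative to DMSO.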

A short description of assay [9]: ATG_Ets_CIS: Attagene CIS-FACTORIAL HepG2 Assay for human Erythroblast Transformation Specific (ETS) (AID 2282941). The conditions noted are these: HepG2 ETS cis-reporter transcription, actives raise or lower the signal. A digest of the protocol: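 Human HepG2 hepatoma cells were transiently transfected with promoter-driven reporter constructs and treated for 24 hours. Reporter transcripts were quantified by RT-PCR with fluorescent primer extension; bidirectional curve fitting used DMSO as reference.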

Assay [10] addresses Hepatocyte nuclear factor 3-beta (Homo sapiens) (UniProt Q9Y261). Nature of the assay: ATG_FoxA2_CIS: Attagene CIS-FACTORIAL HepG2 Assay for human Forkhead box A2 (FOXA2) (AID 2282942). Particulars: HepG2 cis-reporter transcription factor activity, 24 h; actives raise or lower the signal. A digest of the protocol: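 In transiently transfected human HepG2 cells, promoter-driven reporter mRNA levels after 24 h chemical exposure are determined via RT-PCR with capillary electrophoresis. DMSO serves as baseline for bidirectional fitting.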

Assay [11] in a line: ATG_FoxO_CIS: Attagene CIS-FACTORIAL HepG2 Assay for human Forkhead box O (FoxO) (AID 2282943). Particulars: HepG2 Attagene cis-reporter, FoxO element, mRNA; actives raise or lower the signal. In a few lines:
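Endogenous transcription factor activity read from multiplexed cis-promoter reporter transcripts in transiently transfected HepG2, 24 h after dosing. Reporter RNA measured via RT-PCR plus capillary electrophoresis of FAM-labeled products; gain or loss relative to DMSO.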

Assay [12] is described as follows: ATG_GATA_CIS: Attagene CIS-FACTORIAL HepG2 Assay for human GATA Binding Protein (AID 2282944). Particulars: HepG2 GATA cis-element reporter, Attagene multiplex mRNA; actives raise or lower the signal. In a few lines: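 Read-out: fluorescent reporter mRNA fragments resolved by capillary electrophoresis after RT-PCR. Human liver HepG2 cells carried transiently transfected cis-regulated reporter constructs; chemicals incubated 24 h; gain or loss of signal fitted relative to DMSO.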

A short description of assay [13]: ATG_GLI_CIS: Attagene CIS-FACTORIAL HepG2 Assay for human Zinc Finger Protein GLI1 (AID 2282945). Particulars: HepG2, Attagene cis-factorial reporter mRNA, GLI element; actives raise or lower the signal. In a few lines:
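Bidirectional curve fits relative to DMSO, using reporter mRNA levels from RT-PCR plus capillary electrophoresis. Cells were HepG2 transiently carrying cis-regulated reporter constructs, harvested 24 h after dosing.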

A short description of assay [14]: ATG_M_06_CIS: Attagene CIS-FACTORIAL HepG2 Assay for M06 Transcription Factor (Internal Marker) (AID 2282950). The conditions noted are these: HepG2 Attagene CIS-FACTORIAL M06 internal marker reporter; actives raise or lower the signal. A digest of the protocol:
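Terse: HepG2, transient MRTU transfection (FuGene 6), 24 h dosing; total RNA, oligo(dT) RT, PCR, FAM label, HpaI cut, capillary electrophoresis; bidirectional fit vs DMSO baseline; background-control endpoint.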

The nature of assay [15]: ATG_MRE_CIS: Attagene CIS-FACTORIAL HepG2 Assay for human Metal Responsive Element (MRE) (AID 2282954). The conditions noted are these: HepG2 MRE cis-reporter transcription, Attagene multiplex; actives raise or lower the signal. In a few lines:
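Transient MRTU transfection of HepG2 (FuGene 6); 24 h dosing; total RNA → oligo(dT) RT, PCR, 6-FAM primer extension, HpaI cut, CE. Bidirectional fit vs DMSO.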

In assay [16] the target is Paired box protein Pax-6 (Homo sapiens) (UniProt P26367). Nature of the assay: ATG_Pax6_CIS: Attagene CIS-FACTORIAL HepG2 Assay for human Paired Box 6 (PAX6) (AID 2282956). The conditions noted are these: HepG2 CIS-FACTORIAL PAX6 reporter transcription, RNA readout; actives raise or lower the signal. In a few lines:
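Multiplexed cis-reporter HepG2 system; 24 h treatment; reporter mRNA read by RT-PCR/CE fluorescence; bidirectional fit vs DMSO.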

Assay [17] is described as follows: ATG_PXRE_CIS: Attagene CIS-FACTORIAL HepG2 Assay for human Pregnane X Receptor Element (PXRE) (AID 2282957). The conditions noted are these: HepG2 Attagene CIS-FACTORIAL PXRE reporter, mRNA; actives raise or lower the signal. A digest of the protocol:
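Transfect HepG2 with MRTUs (cis promoter elements); dose chemical, incubate 24 h; isolate RNA, RT with oligo(dT), PCR, 6-FAM label, HpaI cut, CE. Gain/loss fit vs DMSO.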

Assay [18] in a line: ATG_Sox_CIS: Attagene CIS-FACTORIAL HepG2 Assay for human SRY-box transcription factor (SOX) (AID 2282960). Particulars: HepG2 Attagene cis-factorial SOX reporter, mRNA; actives raise or lower the signal. A digest of the protocol:
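After 24 h of chemical treatment, transfected HepG2 reporter cells are lysed for total RNA. Transcript levels come from RT-PCR with labelled primer extension and capillary electrophoresis, analysed bidirectionally versus DMSO.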

Assay [19] concerns the target Transcription factor Sp1 (Homo sapiens) (UniProt P08047). Nature of the assay: ATG_Sp1_CIS: Attagene CIS-FACTORIAL HepG2 Assay for human Specificity Protein 1 (Sp1) (AID 2282961). Particulars: HepG2 Sp1 cis-reporter transcription, actives raise or lower the signal. In a few lines:
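Sp1-driven reporter mRNA, read as capillary electrophoresis fluorescence after RT-PCR, in transiently transfected HepG2 cells dosed for 24 h; signal change in either direction relative to DMSO.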

Assay [20] is described as follows: ATG_SREBP_CIS: Attagene CIS-FACTORIAL HepG2 Assay for human Sterol Regulatory Element Binding (SREBP) (AID 2282962). The conditions noted are these: HepG2 Attagene cis-factorial SREBP reporter, mRNA; actives raise or lower the signal. A digest of the protocol: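 mRNA induction of transfected cis-promoter reporters in HepG2 cells, 24 h post-dose. Detection: RT-PCR with 6-FAM-labelled products, HpaI digest, capillary electrophoresis. DMSO served as negative control and baseline.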

Sequence of Transcription factor E2F1 (Homo sapiens) (Q01094 whole entry, looked up): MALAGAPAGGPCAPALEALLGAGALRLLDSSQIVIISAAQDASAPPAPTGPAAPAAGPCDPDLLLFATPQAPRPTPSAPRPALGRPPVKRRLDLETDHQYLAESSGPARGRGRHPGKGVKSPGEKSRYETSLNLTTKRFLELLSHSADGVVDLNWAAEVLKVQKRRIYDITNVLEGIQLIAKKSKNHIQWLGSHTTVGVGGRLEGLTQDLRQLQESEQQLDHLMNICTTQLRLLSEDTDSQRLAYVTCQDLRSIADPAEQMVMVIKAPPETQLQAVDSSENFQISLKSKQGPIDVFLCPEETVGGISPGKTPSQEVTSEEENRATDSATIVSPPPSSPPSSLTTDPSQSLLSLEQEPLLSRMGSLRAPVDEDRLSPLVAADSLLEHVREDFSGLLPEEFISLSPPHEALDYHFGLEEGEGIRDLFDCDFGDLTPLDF
Sequence of Transcription factor Sp1 (Homo sapiens) (P08047 whole entry, looked up): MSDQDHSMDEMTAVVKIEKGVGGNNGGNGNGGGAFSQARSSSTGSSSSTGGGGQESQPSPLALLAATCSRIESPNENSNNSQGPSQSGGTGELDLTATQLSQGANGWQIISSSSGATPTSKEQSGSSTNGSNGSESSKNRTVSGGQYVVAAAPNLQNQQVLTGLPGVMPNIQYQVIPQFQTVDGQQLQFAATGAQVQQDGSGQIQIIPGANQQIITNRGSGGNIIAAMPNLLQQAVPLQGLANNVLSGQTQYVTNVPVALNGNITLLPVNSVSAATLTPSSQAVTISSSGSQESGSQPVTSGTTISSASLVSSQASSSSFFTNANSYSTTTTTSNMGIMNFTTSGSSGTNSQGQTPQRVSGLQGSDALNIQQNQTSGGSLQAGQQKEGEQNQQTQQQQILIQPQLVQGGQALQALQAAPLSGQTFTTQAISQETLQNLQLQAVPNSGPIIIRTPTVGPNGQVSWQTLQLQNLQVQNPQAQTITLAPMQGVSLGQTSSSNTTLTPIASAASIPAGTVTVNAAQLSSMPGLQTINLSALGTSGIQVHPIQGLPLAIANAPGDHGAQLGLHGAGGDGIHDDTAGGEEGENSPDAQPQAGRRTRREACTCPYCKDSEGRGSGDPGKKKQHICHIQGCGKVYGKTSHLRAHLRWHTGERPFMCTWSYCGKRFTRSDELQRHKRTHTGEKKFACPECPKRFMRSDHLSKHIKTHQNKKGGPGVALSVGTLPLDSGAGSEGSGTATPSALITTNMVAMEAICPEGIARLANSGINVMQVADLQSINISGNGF
Sequence of Hepatocyte nuclear factor 3-beta (Homo sapiens) (Q9Y261 whole entry, looked up): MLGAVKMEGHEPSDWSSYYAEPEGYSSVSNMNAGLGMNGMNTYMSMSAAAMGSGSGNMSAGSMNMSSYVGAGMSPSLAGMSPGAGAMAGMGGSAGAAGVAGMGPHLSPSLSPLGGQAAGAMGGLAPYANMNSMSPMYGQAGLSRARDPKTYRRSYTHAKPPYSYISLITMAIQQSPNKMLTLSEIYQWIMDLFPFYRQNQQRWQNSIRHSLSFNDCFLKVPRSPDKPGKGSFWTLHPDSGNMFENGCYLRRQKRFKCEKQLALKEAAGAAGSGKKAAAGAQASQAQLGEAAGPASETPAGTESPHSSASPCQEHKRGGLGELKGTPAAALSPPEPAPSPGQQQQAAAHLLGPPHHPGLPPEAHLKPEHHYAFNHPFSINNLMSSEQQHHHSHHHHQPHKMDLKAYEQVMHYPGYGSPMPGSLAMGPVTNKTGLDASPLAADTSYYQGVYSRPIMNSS
Sequence of CCAAT/enhancer-binding protein beta (Homo sapiens) (P17676 whole entry, looked up, the tested form may be a part): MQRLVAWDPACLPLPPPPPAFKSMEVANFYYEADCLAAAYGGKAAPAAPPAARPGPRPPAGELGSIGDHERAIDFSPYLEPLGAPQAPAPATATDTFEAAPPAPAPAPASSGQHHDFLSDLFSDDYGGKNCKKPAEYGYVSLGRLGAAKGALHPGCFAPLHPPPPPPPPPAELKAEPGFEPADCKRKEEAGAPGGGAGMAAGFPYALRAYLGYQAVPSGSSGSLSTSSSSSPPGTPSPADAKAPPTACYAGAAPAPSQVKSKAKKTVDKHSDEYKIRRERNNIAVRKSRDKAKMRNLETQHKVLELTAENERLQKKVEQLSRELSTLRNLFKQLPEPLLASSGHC
Sequence of Paired box protein Pax-6 (Homo sapiens) (P26367 whole entry, looked up): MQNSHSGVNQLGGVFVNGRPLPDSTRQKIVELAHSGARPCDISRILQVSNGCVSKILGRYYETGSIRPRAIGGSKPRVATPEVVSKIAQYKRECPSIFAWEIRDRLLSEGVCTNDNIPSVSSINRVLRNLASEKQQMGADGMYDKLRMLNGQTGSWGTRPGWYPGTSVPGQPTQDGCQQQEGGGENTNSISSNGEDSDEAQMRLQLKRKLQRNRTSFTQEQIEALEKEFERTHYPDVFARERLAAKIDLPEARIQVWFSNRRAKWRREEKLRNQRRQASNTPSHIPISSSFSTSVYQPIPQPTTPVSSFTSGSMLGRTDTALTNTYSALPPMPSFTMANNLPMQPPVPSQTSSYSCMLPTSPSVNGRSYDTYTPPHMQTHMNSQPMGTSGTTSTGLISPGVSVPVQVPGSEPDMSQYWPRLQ

Regarding `CCC(=O)c1ccc(Cl)cc1`, the molecule was classed as inactive in assay [1], in assay [2], in [3], in [4], in assay [5] and in [6]. Also, the molecule was called inactive in assay [7], in assay [8], in [9], in assay [10], in [11] and in assay [12]. The molecule was called inactive in assay [13], in assay [14], in assay [15], in assay [16], in [17] and in assay [18]. The call in assay [19] and in assay [20] was inactive.
Turning to `c1ccc(Nc2ccc3ccccc3c2)cc1`, the molecule was classed as inactive in [1], in [2], in assay [4], in [5], in assay [6] and in assay [7]. Besides, the result in assay [8], in assay [9], in assay [10], in assay [11], in [12] and in assay [13] was inactive. Further, the molecule was called inactive in assay [14], in assay [15], in assay [16], in assay [18], in assay [19] and in [20]. For the same molecule, the figures for the AC50 in assay [3] and in [17] were 20.6 µM (active) and 10.3 µM (active), respectively.
For the molecule `CCCCCCCCCCCC#N`, the molecule was called inactive in assay [1], in assay [2], in assay [4], in assay [5], in assay [6] and in assay [7]. For the same molecule, the outcome in assay [8], in [9], in [10], in assay [11], in assay [12] and in [14] was inactive. Moreover, the molecule was called inactive in assay [16]. Besides, the AC50 is 148 µM (active) in assay [3]; 163 µM (active) in assay [13]; 136 µM (active) in assay [15]; 27.8 µM (active) in assay [17]; 103 µM (active) in assay [18]; 76.4 µM (active) in assay [19]. In [20], the AC50 is 128 µM (active).
As for `CSc1nc(N=[N+]=[N-])nc(NC(C)C)n1`, the outcome in assay [1], in assay [2], in [3], in assay [4], in [5] and in [6] was inactive. Besides, the molecule was classed as inactive in [7], in [8], in [9], in assay [10], in assay [11] and in [12]. Besides, the call in [13], in [14], in assay [15], in assay [16], in assay [18] and in assay [19] was inactive. In addition, the outcome in assay [20] was inactive. Also, the AC50 in assay [17] is 27.2 µM (active).
Take `C=COCCCl`: the call in [1], in assay [2], in [3], in assay [4], in assay [5] and in [6] was inactive. Moreover, the call in assay [7], in assay [8], in assay [9], in [10], in assay [11] and in [12] was inactive. For the same molecule, the molecule was classed as inactive in [13], in assay [14], in assay [15], in [16], in assay [17] and in [18]. For the same molecule, the result in assay [19] and in assay [20] was inactive.
As to `CCOC(=O)C1OC1(C)c1ccccc1` (stereo not given), the outcome in assay [1], in assay [2], in assay [3], in assay [4], in [5] and in assay [6] was inactive. Also, the result in assay [7], in assay [8], in assay [9], in assay [10], in assay [11] and in assay [12] was inactive. For the same molecule, the molecule was classed as inactive in assay [13], in assay [14], in [15], in [16], in [18] and in assay [19]. Further, the call in [20] was inactive. Besides, the AC50 in [17] is 100 µM (active).
Turning to `C[N+](C)(C)CC(=O)O`, the molecule was classed as inactive in [1], in assay [2], in assay [3], in assay [4], in assay [5] and in assay [6]. The outcome in assay [7], in [8], in assay [9], in assay [10], in assay [11] and in assay [12] was inactive. The outcome in [13], in assay [14], in [15], in assay [16], in assay [17] and in assay [18] was inactive. The outcome in assay [19] and in assay [20] was inactive.
